From PubChem BioAssay
Active and inactive are the calls of the source.

Assay: optical density shifts of acrAB sulA E. coli – strain DRC41, OD650, 48 h, E. coli filamentation inducer project, primary screen (AID 1152);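 note: E. coli MC1000 strain DRC41 lacking acrAB efflux pump and sulA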
Settings: higher = more signal, called active from +8 up or from −8 down

SMILES	z-score
COC(=O)[C@H](Cc1ccccc1)N1CC(/C=C/C2CC2)=C[C@H]1[C@H](O)Cc1ccccc1	-0.555 (inactive)
C=CC[C@]1(C(=O)NCCN2CCOCC2)N=C(c2ccc(OCCCO)cc2)O[C@H]1c1ccccc1CN=[N+]=[N-]	1.33 (inactive)
COC(=O)[C@@]1(Cc2ccc(F)cc2)[C@H]2c3cc(C(=O)N4CCCC4)n(CCc4ccc(O)c(O)c4)c3C[C@H]2CN1C(=O)c1ccccc1	-1.04 (inactive)
[N-]=[N+]=NCc1ccccc1[C@H]1OC(c2ccc(OCCCO)cc2)=N[C@@]1(CCS(=O)(=O)c1ccccc1)C(=O)NCC(O)CO (stereo not given in full)	-0.0559 (inactive)
C[C@]1(C(=O)NC2CC2)c2ccccc2C(=O)N(Cc2ccccc2)[C@H]1c1ccc(CO)cc1	2.07 (inactive)
COC(=O)C(CC#Cc1ccc2c(c1)[C@]1(C(=O)N2)[C@H](c2ccccc2OCCO)N2[C@H](c3ccccc3)[C@H](c3ccccc3)OC(=O)[C@H]2[C@@H]1C(=O)NC[C@H](O)c1ccccc1)C(=O)OC	0.345 (inactive)
COCCOC(=O)N1C(=O)[C@@]2(c3cc(C#CCCO)ccc31)[C@H](C(=O)Nc1nc3ccccc3s1)[C@H]1C(=O)O[C@H](c3ccccc3)[C@H](c3ccccc3)N1[C@@H]2c1ccccc1OCCO	-0.348 (inactive)
COCCOC(=O)N1C(=O)[C@@]2(c3cc(C#CC4=CCCCC4)ccc31)[C@H](c1ccc(O)cc1)N1[C@H](c3ccccc3)[C@H](c3ccccc3)OC(=O)[C@H]1[C@@H]2C(=O)N1CCN(c2ncccn2)CC1	-0.202 (inactive)
C[C@@H]1NC(=O)[C@@]23C(=O)N[C@@H](Cc4ccccc4)C2[C@H](C)[C@@]2(C)O[C@H]2C3/C=C/C/C=C\CNC(=O)[C@@H]2CCCN2C1=O (stereo not given in full)	-0.906 (inactive)

Assay: probe aLefty1 binding on compound microarray – biochemical, small-molecule microarray, 635/667 nm fluorescence, primary screen (AID 1153);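 note: score merges spot fluorescence with signal-to-noise ratio from the scanned slide images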
Settings: higher = more signal

SMILES	composite z-score
OCCCC1=CC(c2ccc(CN3CCCC3)cc2)N(Cc2sc3ccccc3c2Cl)CC1 (stereo not given)	0.527
CC(C)C(CO)N1C(=O)[C@@H]2C3C(=O)OCCC/C=C\[C@H]3OC23C=CCN(C(C)(C)C)C(=O)[C@@H]13 (stereo not given in full)	-0.142
O=c1n(-c2ccccc2)c(=O)n2n1CC(COc1ccccc1)=C([C@H](O)CCc1ccccc1)[C@@H]2CO	-0.315
CC(C)C(=C=CC[C@H](O)c1cccc(OCCO)c1)C[C@H](O)c1cc(Cl)cc(Cl)c1O	0.0999
CC(C)(C)OC(=O)CC[C@]1(C(=O)NCC(O)CO)N=C(c2ccc(OCCCO)cc2)O[C@H]1c1ccccc1 (stereo not given in full)	0.125
COC(=O)[C@@]1(Cc2ccccc2)[C@H]2c3cc(C(=O)N(C)C)n(CCc4ccc(O)c(OC)c4)c3C[C@H]2CN1C(=O)c1ccccc1	1.11
C=CCNC(=O)[C@@H]1[C@H]2C(=O)O[C@H](c3ccccc3)[C@H](c3ccccc3)N2[C@H](c2ccc(O)cc2)[C@@]12C(=O)N(C(=O)OCCOC)c1ccc(C#CC3(O)CCCCCC3)cc12	-0.639
CCCC[C@@H]1C[C@H]1[C@@H](NC(=O)c1cccs1)c1ccc(C(F)(F)F)cc1	0.101
COCCOC(=O)N1C(=O)[C@@]2(c3cc(C#Cc4ccc(OC)cc4)ccc31)[C@H](c1ccccc1OCCO)N1[C@H](c3ccccc3)[C@H](c3ccccc3)OC(=O)[C@H]1[C@@H]2C(=O)N1CCCCCCC1	2.81
Cc1ccccc1C(O)C1C=CC2C(=O)N(C)C(=O)C2N1N(c1ccccc1)c1ccccc1 (stereo not given)	0.998
Cc1ccc(S[C@]2(C(=O)NCC(F)(F)F)CC(=O)N(Cc3ccccc3C(F)(F)F)[C@@H]2c2ccc(CO)cc2I)cc1	-0.135
CC(C)N1C(=O)C[C@@](C(=O)NCCCN(C)C)(c2ccc([N+](=O)[O-])cc2)[C@H]1c1ccc(CO)cc1	0.0129
CCOc1cc(C(O)C2C=CC3C(=O)N(c4ccccc4)C(=O)C3N2Nc2ccc(C#N)cc2)ccc1O (stereo not given)	0.302
CN(C)C(=O)[C@@]1(Cc2ccccc2CN=[N+]=[N-])N=C(c2ccc(OCCCO)cc2)O[C@H]1c1ccccc1CN=[N+]=[N-]	0.315
C=CC[C@]1(C(=O)O)COC(c2ccc(OCCCO)cc2)=N1	0.0437
C=CCC(OC(C)=O)[C@@H]1[C@@H](N(Cc2cccc3ccccc23)C(=O)Cc2ccc(OC)cc2)c2cc(OCCCO)ccc2N1C(=O)c1ccc2ccccc2n1 (stereo not given in full)	0.164
CCOC(=O)C[C@H]1[C@H](OC(=O)Cc2ccc3c(c2)OCO3)[C@@H](NC(=O)CC(C)C)c2cc(OCCCO)ccc2N1C(=O)Cc1ccc(OC)cc1	-0.145
[N-]=[N+]=NCc1ccccc1C[C@@]1(C(=O)NCc2ccccc2)N=C(c2ccc(OCCCO)cc2)O[C@@H]1c1ccccc1N=[N+]=[N-]	-0.221

SMILES	composite z-score
O=C1C2C=CC(C(O)c3ccc(F)cc3)N(n3cnnc3)C2C(=O)N1Cc1ccccc1 (stereo not given)	0.041
NC(=O)NCC#Cc1ccc2c(c1)[C@]1(C(=O)N2)[C@H](C(=O)NC[C@H](O)c2ccccc2)[C@H]2C(=O)O[C@H](c3ccccc3)[C@H](c3ccccc3)N2[C@@H]1c1ccc(OCCO)cc1	0.157
O=C1O[C@H](c2ccccc2)[C@H](c2ccccc2)N2[C@H]1[C@@H](C(=O)N1CCN(c3ncccn3)CC1)[C@]1(C(=O)Nc3ccc(C#CC4(O)CCCCCC4)cc31)[C@H]2c1ccc(OCCO)cc1	1.66
CCOc1cc(C(O)C2C=CC3C(=O)N(C)C(=O)C3N2Nc2ccccc2)ccc1O (stereo not given)	0.0313
CN(C)CCCNC(=O)[C@@H]1c2ccccc2C(=O)N(Cc2ccccc2Cl)[C@H]1c1ccc(CO)cc1	0.022
[N-]=[N+]=NCc1ccccc1[C@H]1OC(c2ccc(OCCCO)cc2)=N[C@@]1(CCS(=O)(=O)c1ccccc1)C(=O)N1CCCCC1	0.666
O=C1NC(=O)C2C1C=CC(C(O)c1ccco1)N2Nc1ccccn1 (stereo not given)	-0.145
CCCCC(O)C1C=CC2C(=O)N(c3ccccc3)C(=O)C2N1Nc1ccc(C(C)C)cc1 (stereo not given)	0.484
C=CC[C@@]1(C(=O)N2CCOCC2)N=C(c2ccc(OCCCO)cc2)O[C@@H]1c1ccccc1CN=[N+]=[N-]	0.789
COC(=O)[C@H](Cc1ccccc1)N1CC(/C=C/C2CC2)=C[C@H]1[C@H](O)Cc1ccccc1	-0.012
C=CC[C@]1(C(=O)NCCN2CCOCC2)N=C(c2ccc(OCCCO)cc2)O[C@H]1c1ccccc1CN=[N+]=[N-]	-0.264
COC(=O)[C@@]1(Cc2ccc(F)cc2)[C@H]2c3cc(C(=O)N4CCCC4)n(CCc4ccc(O)c(O)c4)c3C[C@H]2CN1C(=O)c1ccccc1	1.09
[N-]=[N+]=NCc1ccccc1[C@H]1OC(c2ccc(OCCCO)cc2)=N[C@@]1(CCS(=O)(=O)c1ccccc1)C(=O)NCC(O)CO (stereo not given in full)	0.675
C[C@]1(C(=O)NC2CC2)c2ccccc2C(=O)N(Cc2ccccc2)[C@H]1c1ccc(CO)cc1	-0.147
COC(=O)C(CC#Cc1ccc2c(c1)[C@]1(C(=O)N2)[C@H](c2ccccc2OCCO)N2[C@H](c3ccccc3)[C@H](c3ccccc3)OC(=O)[C@H]2[C@@H]1C(=O)NC[C@H](O)c1ccccc1)C(=O)OC	0.964
COCCOC(=O)N1C(=O)[C@@]2(c3cc(C#CCCO)ccc31)[C@H](C(=O)Nc1nc3ccccc3s1)[C@H]1C(=O)O[C@H](c3ccccc3)[C@H](c3ccccc3)N1[C@@H]2c1ccccc1OCCO	1.28
COCCOC(=O)N1C(=O)[C@@]2(c3cc(C#CC4=CCCCC4)ccc31)[C@H](c1ccc(O)cc1)N1[C@H](c3ccccc3)[C@H](c3ccccc3)OC(=O)[C@H]1[C@@H]2C(=O)N1CCN(c2ncccn2)CC1	-0.183
C[C@@H]1NC(=O)[C@@]23C(=O)N[C@@H](Cc4ccccc4)C2[C@H](C)[C@@]2(C)O[C@H]2C3/C=C/C/C=C\CNC(=O)[C@@H]2CCCN2C1=O (stereo not given in full)	-0.147
